Source: PubChem (National Center for Advancing Translational Sciences (NCATS))
This is a sample that favours compounds with a hit; in the whole collection about 6.3% have one here.
RORg inh: qHTS for inhibitors of ROR gamma transcriptional activity. Nuclear receptor ROR-gamma (Mus musculus), P51450. Drosophila S2 Gal4-RORgamma UAS-luciferase reporter, 20 h. Potency, µM (titrated, usually from 53.6 µM), for the others: top-dose activity change, negative = inhibition, most hits filed as inhibitors. 310,000 compounds, 5.4% hits. AID 2551, 2010; also: % is scaled to controls: 0 for no effect and ±100 for the full control effect; nearly all actives have a fitted effect of over 60% in size
Target sequence (P51450 whole entry, looked up, the tested form may be a part): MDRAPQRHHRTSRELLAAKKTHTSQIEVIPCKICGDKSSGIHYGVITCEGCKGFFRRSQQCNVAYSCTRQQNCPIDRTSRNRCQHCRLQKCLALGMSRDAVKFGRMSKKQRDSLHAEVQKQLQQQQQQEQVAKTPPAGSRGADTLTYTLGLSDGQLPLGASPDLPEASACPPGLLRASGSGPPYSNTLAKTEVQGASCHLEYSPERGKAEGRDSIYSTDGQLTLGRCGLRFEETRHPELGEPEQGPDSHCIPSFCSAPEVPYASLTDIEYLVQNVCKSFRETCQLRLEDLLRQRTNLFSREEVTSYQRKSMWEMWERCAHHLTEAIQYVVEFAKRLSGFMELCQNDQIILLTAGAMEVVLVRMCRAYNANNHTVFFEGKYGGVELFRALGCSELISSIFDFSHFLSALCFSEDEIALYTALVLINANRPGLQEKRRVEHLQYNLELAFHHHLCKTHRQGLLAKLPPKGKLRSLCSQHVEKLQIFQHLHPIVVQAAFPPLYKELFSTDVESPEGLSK
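Drosophila S2 cells stably expressing Gal4-DBD/mouse RORγ fusion under metallothionein promoter plus UAS-luciferase; compound 1 h, then 700 uM CuSO4 induction for 20 h at ambient temperature; inhibition read as reduced luminescence.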
HepG2 tox-1: qHTS for Inhibitors of TGF-b: Cytotox Counterscreen; HepG2 CAGA-GFP viability, ATP luminescence, 18 h; 410,000 compounds, 0.76% hits; Potency, µM (doses to about 46.1 µM), without a hit: top-dose activity change, negative = cytotoxicity, most hits filed as cytotoxic
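CellTiter-Glo luminescence gave cytotoxicity after 18 hours at 37 degrees C. The cells were HepG2 CAGA-GFP in 1% FBS DMEM, stimulated with 500 pg/mL TGF-beta after compound addition. %Activity was normalised to no-cell wells (complete cell-killing) and DMSO (no toxicity), and curves were fitted and classified.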
Gal4-VP16 FLuc: VP16 counterscreen qHTS for inhibitors of ROR gamma transcriptional activity; Drosophila S2 Gal4-VP16 UAS-luciferase, luminescence, 20 h; Potency, µM (highest dose often 53.6 µM), for the others: top-dose activity, negative = inhibition, actives largely listed as inhibitors; 310,000 compounds, 3.5% hits;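 also: Gal4-VP16 expression switched on by copper sulfate through the metallothionein promoter; % is scaled to controls: 0 for no effect and ±100 for the full control effect; nearly all actives have a fitted effect of over 50% in size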
ATXN2 expr inh: Primary qHTS for Inhibitors of ATXN expression. HEK-293 ATXN2-luciferase reporter, luminescence, 24 h. Potency, µM (doses to about 57 µM), without a hit: at the highest dose activity change, negative = inhibition, most hits filed as inhibitors. 360,000 compounds, 0.72% hits; also: % is scaled to controls: 0 for no effect and ±100 for the full control effect; nearly all actives have a fitted effect of over 55% in size
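qHTS (up to 57 uM final) was run with 24 h compound exposure of reporter cells at 37 °C. Each well was multiplexed: SteadyGlo luminescence measured ATXN2-luciferase expression after a fluorogenic Gly-Phe-AFC viability readout (25 uM final).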
TGFb inhibitor: qHTS for Inhibitors of TGF-b | HepG2 CAGA-GFP TGF-b/SMAD3 reporter, GFP fluorescence, 18 h; TGF-beta stimulated, 500 pg/mL final | Potency, µM (top dose mostly 46.1 µM), for the others: top-dose activity, negative = inhibition, most hits filed as inhibitors | 410,000 compounds, 1.2% hits; also: % is scaled to controls: 0 for no effect and ±100 for the full control effect; nearly all actives have a fitted effect of over 65% in size
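TGF-beta reporter screen: HEPG2 CAGA-GFP, 1% FBS, 500 pg/mL TGF-beta final, 18 h; per-cell GFP summed per well; curves fitted and categorized by class.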
S2 tox: Viability Counterscreen for Primary qHTS for Inhibitors of ATXN expression; 400,000 compounds, 0.49% hits; S2 cells (HEK-293 line with an ATXN2-luciferase reporter) viability, CellTiter-Fluor protease fluorescence, 24 h; Potency, µM (top dose mostly 56.7 µM), hits mostly cytotoxic; also: nearly all actives have a fitted effect of over 40% in size
TGFb confirm: qHTS for Inhibitors of TGF-b: Confirmation of Cherry Picks; shares compounds with TGFb inhibitor; HepG2 CAGA-GFP TGF-b reporter, GFP fluorescence, 18 h; cells stimulated with TGF-beta, 500 pg/mL; Potency, µM (highest dose often 46.1 µM), for inactives: top-dose activity, negative = inhibition, actives largely listed as inhibitors; 1,600 compounds, 63% hits; also: % is scaled to controls: 0 for no effect and ±100 for the full control effect; nearly all actives have a fitted effect of over 65% in size
HepG2 tox-2: qHTS for Inhibitors of TGF-b: Cytotox Counterscreen for Cherry Picks | HepG2 CAGA-GFP viability, ATP luminescence, 18 h; cells stimulated with TGF-beta, 500 pg/mL | shares compounds with TGFb inhibitor | Potency, µM (series often up to 46.1 µM), inactives show at the highest dose activity, negative = cytotoxicity, usual class: inhibitors | 1,600 compounds, 27% hits; also: % is scaled to controls: 0 for no effect and ±100 for the full control effect; nearly all actives have a fitted effect of over 70% in size
TGFb CCL64 inh: qHTS for Inhibitors of TGF-b: CCL64 Cells Orthogonal Assay for Cherry Picks; 1,600 compounds, 41% hits; Potency, µM (top dose mostly 46.1 µM), inactives show top-dose activity, negative = inhibition, most hits filed as inhibitors; shares compounds with TGFb inhibitor; CCL64 CAGA-GFP reporter, TGF-b stimulated, GFP fluorescence, 18 h; also: nearly all actives have a fitted effect of over 65% in size
COP TGFb inh: qHTS for Inhibitors of TGF-b: Hit Validation in HepG2 Cells using COP promoter. shares compounds with TGFb inhibitor. HepG2 COP-GFP TGF-b reporter, GFP fluorescence, 18 h; cells stimulated by added recombinant TGF-beta. Potency, µM (top dose mostly 46.1 µM), for the others: at the top dose activity, negative = inhibition, most hits filed as inhibitors. 1,600 compounds, 3% hits; also: nearly all actives have a fitted effect of over 70% in size
* marks the source's active call; other numbers are inactive results; i = inactive; ? = inconclusive; . = no result given; [ ] = dose if it differs, or a comment. Calls follow the shape of the dose curve; as a rule, active = well fitted curve in the direction sought with a large enough effect; inconclusive = small, poorly fitted or top-dose-only effect, or another doubt; inactive = no such curve, though single readings can be large; an effect the other way counts as inactive or inconclusive. Potency is read from the fitted curve at half-maximal effect.

SMILES	RORg inh	HepG2 tox-1	Gal4-VP16 FLuc	ATXN2 expr inh	TGFb inhibitor	S2 tox	others
O=C(Nc1nc2c(Cl)cccc2s1)C1CC1	38%	-40%	-3%	.	1%	i
COc1cc2c(cc1OC)C(CNC(=O)C=Cc1cc(OC)c(OC)c(OC)c1)C2 (configuration not stated)	.	2%	.	.	14%	i
S=C(NCc1ccccc1)N1CCn2cccc2C1c1ccncc1 (configuration not stated)	4µM*	-1%	0%	-3%	-16%	i
CCCCOc1ccc(C(=O)NCCN2CCC(n3c(=O)[nH]c4ccccc43)CC2)cc1	.	.	.	7%	.	i
CCC(C)Oc1cc(-c2ccnc(Nc3cccc(Cl)c3)n2)ccn1 (configuration not stated)	-9%	2%	-23%	?	7.1µM*	i	TGFb confirm=5.8µM*;HepG2 tox-2=?;TGFb CCL64 inh=6.5µM*;COP TGFb inh=42%
O=c1c2cn[nH]c2nc(SCc2ccccc2F)n1-c1ccc(Br)cc1	?	16µM*	3%	-34%	10µM*	i	TGFb confirm=?;HepG2 tox-2=?;TGFb CCL64 inh=?;COP TGFb inh=77%
O=C(Nc1ccn(CCCNCCN2CCOCC2)c(=O)n1)OCc1ccccc1	.	11%	.	-9%	20%	i
CCOC(=O)C1=C(C)NC(C)=C(C(=O)OCC)C1C(=O)OCC(=O)NCCc1ccccc1	.	-25%	.	-20%	-9%	?
S=c1[nH]nc(-c2ccc(Br)o2)n1Cc1ccccc1	6.3µM*	-19%	13µM*	11%	8%	i
Cc1onc(-c2ccccc2Cl)c1C(=O)Nc1cccc(-c2cn3cccnc3n2)c1	17%	0%	-13%	-10%	?	i	TGFb confirm=?;HepG2 tox-2=8%;TGFb CCL64 inh=-29%;COP TGFb inh=1%
CC(C)CC(NC(=O)C1CCC(C)CC1)C(=O)OCC(=O)c1ccc(Cl)cc1 (configuration not stated)	.	-5%	.	-3%	8%	i
N#C/C(=C\c1cccc([N+](=O)[O-])c1)C(=O)NCc1cccnc1	?	-8%	?	-6%	-6%	?
COc1cccc2c1C(CO)N1C(C#N)C3CC(C(=O)O)C(C1C2)N3C (configuration not stated)	7.1µM*	16%	10µM*	0.28µM*	1.3µM*	i	TGFb confirm=0.65µM*;HepG2 tox-2=0.52µM*;TGFb CCL64 inh=7.3µM*;COP TGFb inh=-4%
Cc1sc(NC(=O)c2ccco2)c(C(c2ccc(F)cc2)N2CCN(C)CC2)c1C (configuration not stated)	40%	11µM*	5%	1%[11.3 µM]	16µM*	i
O=C(NCc1ccc2c(c1)OCO2)c1cc([N+](=O)[O-])ccc1N1CCCCC1	?	-1%	-5%	-17%	?	?	TGFb confirm=?;HepG2 tox-2=-5%;TGFb CCL64 inh=?;COP TGFb inh=4%
COc1ccc(-c2cc(-c3c(O)c(OC)c4occc4c3OC)[nH]n2)cc1OC	7.9µM*	-29%	8.9µM*	2%	7.9µM*	i	TGFb confirm=?;HepG2 tox-2=?;TGFb CCL64 inh=?;COP TGFb inh=61%
COc1ccc(-c2cc(C3C4C=CCC(C)C4C(=O)N3Cc3ccccc3)ccc2F)cc1OC (configuration not stated)	?	5%	8%	.	-22%	.
COc1ccc([C@H]2CC(=O)C=C(c3ccc(Oc4ccccc4)cc3)C2)cc1OC	.	-25%	.	-19%	7.9µM*	i	TGFb confirm=9.2µM*;HepG2 tox-2=-21%;TGFb CCL64 inh=?;COP TGFb inh=-2%
CCCCC(=O)NC(c1cccc([N+](=O)[O-])c1)c1ccc2cccnc2c1O (configuration not stated)	.	10%	.	.	?	?	TGFb confirm=10µM*;HepG2 tox-2=7.3µM*;TGFb CCL64 inh=?;COP TGFb inh=10%
CN(CCCC1CCCC1)C(=O)c1cc(COc2ccc(F)cc2F)on1	?	3%	15%	2%	10µM*	i	TGFb confirm=21µM*;HepG2 tox-2=?;TGFb CCL64 inh=26µM*;COP TGFb inh=25%
CC1CCC2C(=O)N3C(CCC(C)[C@H]3c3ccccc3Br)C(=O)N2C1c1ccccc1Br (some centres not stated)	0%[10 µM]	.	-6%[10 µM]	.	.	.
O=C(O)c1cc2cc(Cc3cccnc3)ccc2o1	0%	.	-3%	.	.	.
O=S(=O)(NCC1CCCO1)c1ccc(NS(=O)(=O)c2ccc(F)cc2)cc1 (configuration not stated)	-30%	6%	0%	12%	16%	i
CC(C)(C)c1ccc(Cn2cnc(-c3ccc([N+](=O)[O-])cc3)c2)cc1	?	-21%	?	13%	8.9µM*	i	TGFb confirm=21µM*;HepG2 tox-2=?;TGFb CCL64 inh=?;COP TGFb inh=51%
CC[C@]12c3[nH]c4ccc(Cl)cc4c3CCN1C(=O)[C@@H](CC(=O)NCC13CC4CC(CC(C4)C1)C3)C[C@@H]2C(=O)N1CCN(C(=O)c2ccco2)CC1	.	-2%	.	25µM*	13µM*	?	TGFb confirm=12µM*;HepG2 tox-2=?;TGFb CCL64 inh=?;COP TGFb inh=67%
O=C1CCCC2=C1C(c1cccc(O)c1)c1c(ccc3ncccc13)N2 (configuration not stated)	?	-17%	-3%	123%	-8%	i
O=S(=O)(Nc1ccc(C(O)(C(F)(F)F)C(F)(F)F)cc1)c1cccc2cccnc12	.	-30%	.	?	18µM*	?	TGFb confirm=15µM*;HepG2 tox-2=-21%;TGFb CCL64 inh=-25%;COP TGFb inh=40%
CC1Sc2ccc(S(=O)(=O)N3CCC(C(=O)Nc4ccc(Cl)cc4)CC3)cc2NC1=O (configuration not stated)	?	-10%	?	.	20µM*	?	TGFb confirm=5.2µM*;HepG2 tox-2=?;TGFb CCL64 inh=?;COP TGFb inh=30%
CCCS(=O)(=O)c1ccc(COC(=O)c2ccc(NC(C)=O)cc2)cc1	14%	0%	-5%[10 µM]	13%	?	i	TGFb confirm=1%;HepG2 tox-2=7%;TGFb CCL64 inh=2%;COP TGFb inh=-14%
NC(Cc1ccc(C(F)(F)F)cc1)c1csc(Nc2cnccn2)n1 (configuration not stated)	.	-68%	.	?	7.1µM*	?	TGFb confirm=?;HepG2 tox-2=?;TGFb CCL64 inh=?;COP TGFb inh=62%
